The record followed here is ChEMBL document CHEMBL3988442, “University of Dundee, Small-Polar-MMV Screening Library” (2021).

For some of these results: Potency and affinity values are given separately.

Common to all, as to set-up: scale not given: direction of the effect not stated beside the values
In experiment [1] the target is Protein translocase subunit SecA (Escherichia coli (strain K12)) (UniProt P10408). In words: Assay to Identify E. coli SecA ATPase Inhibitors. It is filed as functional. To be noted: 30 µM.
For experiment [2], the target named is T1, Ubiquitin-activating enzyme e1, putative (Leishmania donovani (strain BPK282A1)) (UniProt E9BSI1).
T1 sequence (whole entry): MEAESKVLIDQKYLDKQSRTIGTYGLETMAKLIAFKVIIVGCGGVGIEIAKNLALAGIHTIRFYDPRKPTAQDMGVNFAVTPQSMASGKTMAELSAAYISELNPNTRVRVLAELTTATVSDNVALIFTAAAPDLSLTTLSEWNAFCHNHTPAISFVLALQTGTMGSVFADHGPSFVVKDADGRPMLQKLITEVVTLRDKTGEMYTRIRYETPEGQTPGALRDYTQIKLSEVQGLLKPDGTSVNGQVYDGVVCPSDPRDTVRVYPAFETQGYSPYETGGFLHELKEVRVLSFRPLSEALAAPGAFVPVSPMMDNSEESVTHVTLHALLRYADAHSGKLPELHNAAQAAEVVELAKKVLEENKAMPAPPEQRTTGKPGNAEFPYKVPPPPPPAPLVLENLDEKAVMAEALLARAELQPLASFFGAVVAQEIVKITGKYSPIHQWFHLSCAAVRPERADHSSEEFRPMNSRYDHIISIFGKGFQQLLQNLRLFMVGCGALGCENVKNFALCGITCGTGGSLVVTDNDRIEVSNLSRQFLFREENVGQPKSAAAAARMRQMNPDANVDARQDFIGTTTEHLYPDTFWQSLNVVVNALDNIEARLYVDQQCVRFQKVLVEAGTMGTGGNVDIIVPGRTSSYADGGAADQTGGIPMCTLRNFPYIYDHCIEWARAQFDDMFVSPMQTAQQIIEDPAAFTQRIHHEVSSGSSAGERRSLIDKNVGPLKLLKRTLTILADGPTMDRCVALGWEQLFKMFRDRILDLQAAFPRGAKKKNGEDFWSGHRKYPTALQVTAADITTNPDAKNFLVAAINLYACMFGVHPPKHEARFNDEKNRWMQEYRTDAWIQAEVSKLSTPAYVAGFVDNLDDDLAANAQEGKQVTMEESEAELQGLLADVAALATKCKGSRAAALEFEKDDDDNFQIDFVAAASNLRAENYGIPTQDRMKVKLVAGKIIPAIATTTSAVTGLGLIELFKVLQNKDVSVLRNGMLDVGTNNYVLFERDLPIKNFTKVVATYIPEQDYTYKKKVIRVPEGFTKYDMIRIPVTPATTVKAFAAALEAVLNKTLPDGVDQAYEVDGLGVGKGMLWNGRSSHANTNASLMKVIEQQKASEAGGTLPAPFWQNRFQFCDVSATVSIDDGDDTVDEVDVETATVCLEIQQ
Kind of experiment: Leishmania donovani Ubiquitin Activating Enzyme (LdE1). It is filed as functional. The settings on record: 30 µM.

The target of experiment [3] is AMP-activated protein kinase, AMPK (Homo sapiens) (UniProt P54646+O43741+P54619+Q9UGJ0+Q9Y478+Q13131+Q9UGI9). Kind of experiment: AMP-dependent Kinase enzyme assay. An in vitro enzyme assay that detects ADP turnover that is directly proportional to AMPK activity. This uses naive AMPK that is activated during the assay with MK-8722. To be noted: 30 µM. It is filed as functional.

In experiment [4] the target is Sialic acid-binding Ig-like lectin 9 (Homo sapiens) (UniProt Q9Y336). In words: Hs-Siglec9 ALPHAscreen SOP 20170721. To be noted: 10 µM. For orientation: In Alpha technology, singlet oxygen from a donor bead excites a nearby acceptor bead.
The next experiment relates to Trypanosoma cruzi. In words: Trypanosoma cruzi phosphomannomutase and mannose-1-phosphate guanylyltransferase assay. It is filed as functional. To be noted: 10 µM.
In experiment [5] the target is T2, Arginase-2, mitochondrial (Homo sapiens) (UniProt P78540).
T2 sequence (whole entry): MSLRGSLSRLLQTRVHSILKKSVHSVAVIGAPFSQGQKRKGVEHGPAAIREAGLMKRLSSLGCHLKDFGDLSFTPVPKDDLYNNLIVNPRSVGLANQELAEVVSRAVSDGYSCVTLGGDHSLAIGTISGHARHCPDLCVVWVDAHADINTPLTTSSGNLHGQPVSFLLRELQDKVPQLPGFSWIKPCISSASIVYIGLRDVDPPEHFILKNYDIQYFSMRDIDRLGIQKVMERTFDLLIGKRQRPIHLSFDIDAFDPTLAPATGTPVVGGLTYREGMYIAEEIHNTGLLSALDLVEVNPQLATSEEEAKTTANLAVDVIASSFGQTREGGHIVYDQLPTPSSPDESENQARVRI
Kind of experiment: in vitro enzyme assay to detect the production of urea directly proportional to the activity of Arginase II. Note: in the data most compounds retested in dose-response had high values. It is filed as functional. The settings on record: 33.3 µM.

Experiment [6] has as its target T3, Proteasome subunit beta (Trypanosoma cruzi) (UniProt O96673).
T3 sequence (whole entry): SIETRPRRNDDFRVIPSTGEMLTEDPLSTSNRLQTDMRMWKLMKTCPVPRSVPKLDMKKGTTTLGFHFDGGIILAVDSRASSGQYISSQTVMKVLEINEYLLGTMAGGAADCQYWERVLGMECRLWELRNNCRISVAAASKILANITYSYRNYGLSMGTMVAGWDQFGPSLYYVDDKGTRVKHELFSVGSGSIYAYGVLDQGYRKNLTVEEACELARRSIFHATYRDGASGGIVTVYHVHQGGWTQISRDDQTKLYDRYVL
In words: Trypanosoma cruzi proteasome chymotrypsin-like activity (TcProtChymo) assay. Note: in the data most compounds retested in dose-response had high values. It is filed as functional. To be noted: 9.37 µM.

The species entered for a further experiment is Homo sapiens. In words: To identify inhibition of the IFN signalling (Jak-Stat) pathway via expression of an eGFP reporter gene under the control of an IFN-stimulated response element (ISRE) containing MxA promoter. It is filed as functional. To be noted: 30 µM.
In experiment [7] the target is T4, Tyrosyl-tRNA synthetase, putative (Trypanosoma cruzi (strain CL Brener)) (UniProt Q4DSP6).
T4 sequence (whole entry): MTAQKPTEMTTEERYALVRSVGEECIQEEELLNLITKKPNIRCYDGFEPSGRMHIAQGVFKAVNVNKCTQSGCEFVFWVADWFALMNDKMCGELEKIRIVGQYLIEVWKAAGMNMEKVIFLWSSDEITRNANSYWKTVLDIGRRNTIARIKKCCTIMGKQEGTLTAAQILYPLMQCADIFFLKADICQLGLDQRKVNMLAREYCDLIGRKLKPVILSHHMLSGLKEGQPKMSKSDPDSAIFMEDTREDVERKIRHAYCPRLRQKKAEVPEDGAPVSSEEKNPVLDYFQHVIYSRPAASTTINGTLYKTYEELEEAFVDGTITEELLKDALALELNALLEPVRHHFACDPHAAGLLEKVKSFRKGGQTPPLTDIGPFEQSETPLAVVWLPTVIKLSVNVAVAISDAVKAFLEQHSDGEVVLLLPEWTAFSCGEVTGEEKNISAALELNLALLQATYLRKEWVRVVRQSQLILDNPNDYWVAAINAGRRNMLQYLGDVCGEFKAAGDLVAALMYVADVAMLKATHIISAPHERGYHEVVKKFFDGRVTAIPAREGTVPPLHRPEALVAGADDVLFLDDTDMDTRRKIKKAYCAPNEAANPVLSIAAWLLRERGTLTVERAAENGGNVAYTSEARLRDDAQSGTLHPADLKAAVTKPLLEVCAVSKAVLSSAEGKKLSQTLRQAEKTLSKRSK
In words: Trypanosoma cruzi tyrosyl tRNA synthetase (TcYRS) _High Tyrosine SOP. Note: in the data most compounds retested in dose-response had high values. It is filed as functional. The settings on record: 30 µM.

In experiment [8] the target is T4, Tyrosyl-tRNA synthetase, putative (Trypanosoma cruzi (strain CL Brener)). Kind of experiment: Trypanosoma cruzi tyrosyl tRNA synthetase (TcYRS) SOP. It is filed as functional. The settings on record: 30 µM.
The target of experiment [9] is Chromo domain-containing protein 1 (Saccharomyces cerevisiae (strain ATCC 204508 / S288c) (Baker's yeast)) (UniProt P32657). Kind of experiment: ScCHD-1 Enzyme Inhibition Assay. Note: in the data most compounds retested in dose-response had high values. To be noted: 30 µM. It is filed as functional.
Sequence of Chromo domain-containing protein 1 (Saccharomyces cerevisiae (strain ATCC 204508 / S288c) (Baker's yeast)) (P32657 whole entry, the tested form may be a part): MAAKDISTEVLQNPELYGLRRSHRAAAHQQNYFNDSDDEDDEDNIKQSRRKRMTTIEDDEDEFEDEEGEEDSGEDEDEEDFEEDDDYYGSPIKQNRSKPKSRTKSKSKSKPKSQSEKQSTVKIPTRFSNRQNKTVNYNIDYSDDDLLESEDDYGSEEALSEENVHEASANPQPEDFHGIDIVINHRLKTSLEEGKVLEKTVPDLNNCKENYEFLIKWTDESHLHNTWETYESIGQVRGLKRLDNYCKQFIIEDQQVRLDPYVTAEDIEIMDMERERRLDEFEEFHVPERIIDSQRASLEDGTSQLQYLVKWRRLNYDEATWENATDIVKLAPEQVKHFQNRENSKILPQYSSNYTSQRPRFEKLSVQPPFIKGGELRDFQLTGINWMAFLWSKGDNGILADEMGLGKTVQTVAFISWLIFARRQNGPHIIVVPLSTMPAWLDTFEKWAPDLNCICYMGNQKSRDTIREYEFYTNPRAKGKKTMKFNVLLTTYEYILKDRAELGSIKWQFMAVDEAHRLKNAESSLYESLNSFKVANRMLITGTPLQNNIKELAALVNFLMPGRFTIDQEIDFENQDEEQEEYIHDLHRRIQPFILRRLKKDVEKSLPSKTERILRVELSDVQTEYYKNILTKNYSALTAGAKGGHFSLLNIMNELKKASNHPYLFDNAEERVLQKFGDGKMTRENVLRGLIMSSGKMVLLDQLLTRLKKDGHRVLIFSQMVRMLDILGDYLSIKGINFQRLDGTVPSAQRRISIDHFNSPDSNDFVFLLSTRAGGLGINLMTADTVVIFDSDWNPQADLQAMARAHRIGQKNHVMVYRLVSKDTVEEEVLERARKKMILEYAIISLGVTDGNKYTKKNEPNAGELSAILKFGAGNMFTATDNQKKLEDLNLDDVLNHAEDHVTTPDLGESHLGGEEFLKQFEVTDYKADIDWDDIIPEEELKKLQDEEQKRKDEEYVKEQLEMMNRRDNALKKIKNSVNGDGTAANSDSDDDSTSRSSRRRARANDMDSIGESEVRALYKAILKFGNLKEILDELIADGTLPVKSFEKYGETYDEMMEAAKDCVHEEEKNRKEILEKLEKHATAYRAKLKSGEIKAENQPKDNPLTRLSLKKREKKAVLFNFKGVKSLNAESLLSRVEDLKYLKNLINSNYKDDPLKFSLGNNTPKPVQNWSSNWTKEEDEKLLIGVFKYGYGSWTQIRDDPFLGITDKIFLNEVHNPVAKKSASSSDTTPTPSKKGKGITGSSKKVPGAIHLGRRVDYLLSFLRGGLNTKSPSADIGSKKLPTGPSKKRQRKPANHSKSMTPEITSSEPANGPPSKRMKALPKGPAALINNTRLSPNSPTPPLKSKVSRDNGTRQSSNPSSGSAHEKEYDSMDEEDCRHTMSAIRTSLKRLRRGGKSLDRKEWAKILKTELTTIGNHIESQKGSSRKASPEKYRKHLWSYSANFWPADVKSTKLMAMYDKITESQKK

Sequence of Sialic acid-binding Ig-like lectin 9 (Homo sapiens) (Q9Y336 whole entry): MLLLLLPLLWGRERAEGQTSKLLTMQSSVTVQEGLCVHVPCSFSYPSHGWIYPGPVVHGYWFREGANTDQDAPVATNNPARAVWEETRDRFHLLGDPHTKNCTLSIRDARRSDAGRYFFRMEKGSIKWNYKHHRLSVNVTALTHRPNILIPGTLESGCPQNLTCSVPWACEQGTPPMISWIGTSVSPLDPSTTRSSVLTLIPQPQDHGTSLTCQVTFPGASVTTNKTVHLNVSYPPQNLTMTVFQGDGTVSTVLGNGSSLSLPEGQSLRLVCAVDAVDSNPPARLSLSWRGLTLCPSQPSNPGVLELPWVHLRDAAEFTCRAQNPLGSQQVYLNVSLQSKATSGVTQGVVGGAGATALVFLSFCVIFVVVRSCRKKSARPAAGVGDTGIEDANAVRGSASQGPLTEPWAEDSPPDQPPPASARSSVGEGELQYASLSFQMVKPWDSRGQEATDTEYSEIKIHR
Sequence of Protein translocase subunit SecA (Escherichia coli (strain K12)) (P10408 whole entry): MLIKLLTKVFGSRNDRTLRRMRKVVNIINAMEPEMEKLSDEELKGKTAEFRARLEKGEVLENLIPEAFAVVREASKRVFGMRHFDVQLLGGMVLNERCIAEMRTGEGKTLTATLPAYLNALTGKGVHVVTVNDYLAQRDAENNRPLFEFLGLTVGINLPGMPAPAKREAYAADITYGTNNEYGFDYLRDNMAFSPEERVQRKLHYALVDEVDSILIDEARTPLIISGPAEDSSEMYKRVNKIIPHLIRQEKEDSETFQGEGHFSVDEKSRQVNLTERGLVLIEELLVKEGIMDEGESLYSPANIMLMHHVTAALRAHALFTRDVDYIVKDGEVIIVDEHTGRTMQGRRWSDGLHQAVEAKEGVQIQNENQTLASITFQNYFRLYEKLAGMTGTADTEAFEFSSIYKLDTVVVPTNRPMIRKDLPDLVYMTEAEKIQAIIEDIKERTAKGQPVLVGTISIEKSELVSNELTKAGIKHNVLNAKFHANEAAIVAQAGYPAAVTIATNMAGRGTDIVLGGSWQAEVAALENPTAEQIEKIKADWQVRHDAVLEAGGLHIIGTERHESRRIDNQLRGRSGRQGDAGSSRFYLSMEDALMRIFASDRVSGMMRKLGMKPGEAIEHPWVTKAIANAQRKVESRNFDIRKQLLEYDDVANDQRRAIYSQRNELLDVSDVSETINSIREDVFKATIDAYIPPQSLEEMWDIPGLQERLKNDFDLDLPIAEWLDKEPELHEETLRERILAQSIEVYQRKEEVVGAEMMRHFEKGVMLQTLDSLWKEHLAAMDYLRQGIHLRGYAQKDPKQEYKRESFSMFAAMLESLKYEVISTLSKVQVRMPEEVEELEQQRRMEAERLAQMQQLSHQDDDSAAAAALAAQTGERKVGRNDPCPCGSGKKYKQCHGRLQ

With `CC(C)(CNC(=O)CCOc1cccc(F)c1)C(N)=O`, the Percent Effect in experiment [1] is -1.29%; in experiment [2] it was 7.89%; in experiment [3], 1.89%; in experiment [4], 3.39%; in the experiment with Trypanosoma cruzi, -7.14%; in experiment [5], 3.06%. For the same compound, the Percent Effect in experiment [6] was 10.5%; in the experiment filed under Homo sapiens, 12%; in experiment [7], 5.39%; in experiment [8] it was 12.2%; in experiment [9], -1.57%.

Take `Cc1csc(C2CCCN(C(=O)c3cc(Cl)c[nH]3)C2)n1` (stereo not drawn): the Percent Effect in experiment [1] was -4.24%; in experiment [2] it was 5.41%; in [3], -0.992%; in experiment [4], 9.99%; with Trypanosoma cruzi it was -5%; in [5] it was -2%. In addition, the Percent Effect was 3.96% in experiment [6]; 19% in the experiment listed under Homo sapiens; 14.3% in experiment [7]; 13.6% in experiment [8]; -2.75% in [9].

As for `COCC(=O)N1CCC(c2noc3nc(C)cc(C(F)(F)F)c23)CC1`, the Percent Effect in [1] was -6.46%; in experiment [2], 4.05%; in experiment [3], 9.11%; in experiment [4], -5.57%; with Trypanosoma cruzi it was -2.37%; in [5] it was -7.66%. In addition, the Percent Effect in experiment [6] was 13.9%; in the experiment listed under Homo sapiens it was 21.4%; in experiment [7], -2.15%; in [8], -1.3%; in experiment [9], -1.78%.

Turning to `CCOC(C)c1nc(CN2CCNCC2)cs1` (stereo not drawn), the Percent Effect in experiment [1] was -3%; in experiment [2] it was -8.11%; in experiment [3], -1.11%; in experiment [4], 0.0763%; with Trypanosoma cruzi it was -3.09%; in experiment [5], -5.24%. Besides, the Percent Effect in [6] is 6.21%; in the experiment listed under Homo sapiens, 14.6%; in [7], -1.59%; in experiment [8], -4.88%; in experiment [9], -3.79%.

`CCOc1ccc(N(CC(=O)c2ccccc2)C2=NCCCCC2)cc1`: the Percent Effect in experiment [1] is -1.17%; in experiment [2] it was -10.5%; in experiment [3], 6.97%; in [4] it was 2.61%; in the experiment on Trypanosoma cruzi, 3.21%; in experiment [5], -2.37%. Further, the Percent Effect is 8.72% in experiment [6]; -7.49% in the experiment filed under Homo sapiens; -1.06% in experiment [7]; -10.4% in [8]; 4.46% in experiment [9].

In the case of `O=C(c1cnco1)N1C[C@@H]2CC[C@H](Oc3cccc(F)c3)[C@@H]2C1`, the Percent Effect is -9.68% in experiment [1]; 12.2% in experiment [2]; 2.91% in experiment [3]; 6.76% in [4]; 0.988% in the experiment with Trypanosoma cruzi; -4.41% in [5]. For the same compound, the Percent Effect in experiment [6] is 10.9%; in the experiment filed under Homo sapiens it was 9.56%; in experiment [7] it was 3.23%; in experiment [8], 11.7%; in experiment [9], -8.63%.

For the compound `CCN(C)c1ncnc2c1CCN(C(=O)c1ccno1)CC2`, the Percent Effect is -6.78% in experiment [1]; 13.3% in experiment [2]; 0.989% in experiment [3]; 3.39% in experiment [4]; -4.05% with Trypanosoma cruzi; -46.4% in experiment [5]. Also, the Percent Effect was 5.81% in [6]; -5.04% in the experiment filed under Homo sapiens; 4.17% in experiment [7]; 7.5% in experiment [8]; -5.33% in experiment [9].

As to `CCc1ccccc1-n1cc(O)c(C(=O)N2CCCCC2)n1`, the Percent Effect in experiment [1] was -2.01%; in experiment [2] it was -29.7%; in experiment [3] it was 5.9%; in experiment [4], -1.13%; with Trypanosoma cruzi, -4.36%; in [5], 0.185%. In addition, the Percent Effect in [6] was 4.85%; in the experiment filed under Homo sapiens, 20.6%; in [7], -23.8%; in [8], -45.1%; in experiment [9] it was 2%.
